# Source: PubChem BioAssay
# Rows were chosen to be rich in hits. Some 2.4% of all compounds tested hit in one or more screens of this group.
# Pol eta inh-1: inhibitors of human DNA polymerase eta. Potency, µM (titrated, usually from 114 µM), for inactives: top-dose activity change, negative = inhibition, hits mostly inhibitors. 390,000 tested, 1.2% active. AID 588591. recombinant Pol eta, fluorescent DNA replication assay. Q9Y253; note: % is set by controls: 0 for no effect and ±100 for the full control effect
#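 Pol eta at 10 nM preincubated with compounds 15 min at room temperature; reaction started with fluorescent substrate (50 nM final) and read kinetically at 0 and 10 min.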
# Pol kappa inh-1: DNA polymerase kappa (human) inhibition | Q9UBT6 | Potency, µM (titrated, usually from 107 µM), without a hit: top-dose activity, negative = inhibition, usual class: inhibitors | 400,000 tested, 0.53% active | purified Pol kappa, fluorescent DNA synthesis assay, 10 min | AID 588579; note: % is set by controls: 0 for no effect and ±100 for the full control effect
#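 Fluorescent qHTS in 1536-well format: enzyme (10 nM) and compound sat 15 min at room temperature before 50 nM substrate (final) was added. Signal taken at 0 and 10 min; no-enzyme buffer wells were negative controls.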
# POLI inh: inhibitors of human DNA polymerase iota; Q9UNA4; Pol iota fluorescent replication assay, 10 min; Potency, µM (top dose mostly 115 µM), inactives show top-dose activity, negative = inhibition, most hits filed as inhibitors; 390,000 tested, 1% active; AID 588590
#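 Fluorescent replication assay read twice, at 0 min and 10 min after adding 50 nM (final) substrate. Enzyme (10 nM) and compounds were first incubated 15 min at room temperature; enzyme-free buffer wells were negative controls.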
# POLB inh: DNA polymerase beta (human) inhibition; P06746; Pol beta primer extension/strand displacement, fluorescence kinetic; Potency, µM (doses to about 114 µM), for the others: at the top dose activity change, negative = inhibition, actives largely listed as inhibitors; 340,000 tested, 1.3% active; AID 485314; note: % is set by controls: 0 for no effect and ±100 for the full control effect
#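 Preincubation: enzyme (10 nM) with compound, 15 min, RT. Reaction: substrate added to 50 nM final. Reads: 0 and 10 min. Analysis: normalized, Hill fit.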
# FEN1 inh-1: blocks human flap endonuclease 1; P39748; Recombinant FEN1 flap cleavage, fluorescence, 15 min; Potency, µM (highest dose often 114 µM), inactives show top-dose activity change, negative = inhibition, most hits filed as inhibitors; 390,000 tested, 0.35% active; AID 588795; note: % is set by controls: 0 for no effect and ±100 for the full control effect; nearly all actives have a fitted effect of over 65% in size
#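 Concentration–response screening of FEN1 (10 nM): 15 min compound preincubation at room temperature, reaction started with 50 nM substrate and read at 0 and 15 min. Corrected, normalized data were fitted by a four-parameter Hill equation.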
# TDP1 block: TDP1 (human) enzyme inhibition; Q9NUW8; recombinant TDP1, AlphaScreen DNA substrate cleavage; Potency, µM (titrated, usually from 130 µM), for inactives: at the highest dose activity change, negative = inhibition, most hits filed as inhibitors; 350,000 tested, 0.28% active; AID 485290; note: % is set by controls: 0 for no effect and ±100 for the full control effect; nearly all actives have a fitted effect of over 40% in size
#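 E. coli-derived human Tdp1, 1 nM final. Cpd preinc 15 min RT; substrate 15 nM final, 5 min RT; AS bead mix 10 ug/ml final, 10 min RT. Signal loss = tyrosine-FITC cleavage. No-enzyme wells = max signal.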
# Pol kappa inh-2: confirmation of human DNA polymerase kappa inhibitors | shares compounds with Pol eta inh-1 | purified Pol-kappa, fluorescent strand-displacement substrate | Potency, µM, actives largely listed as inhibitors | 920 tested, 76% active
# Pol eta inh-2: confirmation of human DNA polymerase eta inhibitors; 2,600 tested, 64% active; AID 720502; Potency, µM, usual class: inhibitors; shares compounds with Pol eta inh-1; Pol eta primer extension, TAMRA/BHQ fluorescence, 10 min
# FEN1 inh-2: confirmation of human FEN1 inhibitors. shares compounds with FEN1 inh-1. FEN1 flap cleavage, TAMRA/BHQ2 fluorogenic DNA substrate. Potency, µM, most hits filed as inhibitors. 880 tested, 79% active. AID 720498; note: nearly all actives have a fitted effect of over 60% in size
# The depositor's hits bear a star; ? = inconclusive; . = no result shown; [ ] = dose if it differs, or a comment. Calls come from the whole dose curve; as a rule, active = well fitted curve in the direction sought with a large enough effect; inconclusive = small, poorly fitted or top-dose-only effect, or another doubt; inactive = no such curve, though single readings can be large; an effect the other way counts as inactive or inconclusive. Potency is the fitted concentration of half-maximal effect.
SMILES,Pol eta inh-1,Pol kappa inh-1,POLI inh,POLB inh,FEN1 inh-1,TDP1 block,FEN1 inh-2,others
O=[N+]([O-])c1ccc(N2CCCCCC2)c2nonc12,?,?,28µM*,20µM*,?,.,43*,Pol eta inh-2=60*
O=C1NC(=O)N(c2ccccc2)C(=O)/C1=C\c1ccc([N+](=O)[O-])s1,10µM*,28µM*,?,?,32µM*,4%,19*,Pol eta inh-2=34*
COc1cc2c3cc1Oc1c(OC)c(OC)cc4c1[C@@H](Cc1ccc(OC(=O)c5ccc([N+](=O)[O-])cc5)c(c1)Oc1ccc(cc1)C[C@@H]3N(C)CC2)N(C)CC4,.,12%[60.1 µM],.,.,.,11%,.,
Nc1ccccc1-c1ccccc1,.,.,.,.,.,14%,.,
O=C1NC(=O)C(=Cc2coc3ccccc3c2=O)C(=O)N1,-7%,-4%,10%,2%,-19%,-2%,.,
N#CCBr,.,.,.,.,.,8%,.,
Cc1cc(/C=C2\C(=O)NC(=O)N(c3ccc(F)cc3)C2=O)c(C)n1-c1cccc(C(=O)O)c1,22µM*,?,22µM*,28µM*,-6%,0%,.,Pol kappa inh-2=38*;Pol eta inh-2=?
CC[N+](C)(CC)CCCCOc1ccc2c(c1)C(=O)c1cc(OCCCC[N+](C)(CC)CC)ccc1-2,?,?,14µM*,?,?,-6%,21*,Pol eta inh-2=?
CCOC(=O)C(SP(=S)(OC)OC)c1ccccc1 (stereo not drawn),.,-16%[60.1 µM],.,.,.,-4%,.,
COc1ccc2oc(=O)c(C(=O)NCCc3c(C)[nH]c4ccc(F)cc34)cc2c1,-16%,4%,?,23%,-20%,5%,.,
Cc1cccc(Oc2nc3c(C)cccn3c(=O)c2/C=C(\C#N)c2nc3ccccc3s2)c1,50µM*,-12%,-10%,-17%,?,-11%,67*,Pol kappa inh-2=42*;Pol eta inh-2=?
Cc1ccc(/C=C2/C(=O)NC(=O)N(C)C2=O)cc1,-5%,-3%,59%,24%,1%,-6%,.,
